# Several values for one entry are separate records, joined by “and”; a condition that tells them apart may be missing. Equal entries are not always repeated. Activity calls are given as the source filed them. Rule for the calls: active = hit-call score of the fitted dose curve at least 0.9, where 1 is the maximum; inactive = score below 0.9.
# Read-out: Interleukin 17A (IL17A), IL17A (gene 3605)
# Assay: BSK_BT_xIL17A: BioMAP Diversity Plus: BT Assay for Interleukin 17A (IL17A) Biomarker Activity (AID 2284229)
# Details: primary human B cells with PBMC
# Method in brief: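 Luminex xMAP quantification of secreted IL-17A after 24 h chemical exposure of a primary human B cell/PBMC co-culture. Signal increases fitted relative to DMSO negative control.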
Structure (SMILES),outcome,AC50
O=S(=O)(O)CCC(F)(F)C(F)(F)C(F)(F)C(F)(F)C(F)(F)C(F)(F)C(F)(F)C(F)(F)F,inactive,–
OCC(F)(F)C(F)(F)C(F)(F)C(F)(F)C(F)(F)C(F)(F)CO,inactive,–
OCCCCC(F)(F)C(F)(F)C(F)(F)C(F)(F)F,inactive,–
OC(O)C(F)(F)C(F)(F)F,inactive,–
O=C(O)C(F)(F)C(F)(F)C(F)(F)OC(F)(F)F,inactive,–
C=CC(=O)OCC(F)(F)C(F)(F)C(F)(F)COC(=O)C=C,–,8.47 µM (active) and 6.45 µM (active)
O=C(O)C(F)(F)C(F)(F)C(F)(F)C(F)(F)C(F)(F)C(F)(F)C(F)F,inactive,–
FC(F)(F)C(F)(F)C(F)(F)C(F)(F)C(F)(F)C(F)(F)C(F)(F)CCI,inactive,–
OCC(O)CC(F)(F)C(F)(F)C(F)(F)C(F)(F)F (configuration not stated),inactive,–
NC(=O)C(F)(F)C(F)(F)C(F)(F)F,inactive,–
CNS(=O)(=O)C(F)(F)C(F)(F)C(F)(F)C(F)(F)C(F)(F)C(F)(F)C(F)(F)C(F)(F)F,inactive,–
O=S(=O)(OCC(F)(F)F)C(F)(F)C(F)(F)C(F)(F)C(F)(F)F,inactive,–
O=C(O)C(F)(F)C(F)(F)C(F)(F)C(=O)O,inactive,–
C=CC(=O)OCC(F)(F)C(F)(F)C(F)(F)C(F)(F)C(F)(F)C(F)(F)C(F)(F)C(F)F,–,30 µM (active) and 27.2 µM (active)
NC(O)(C(F)(F)F)C(F)(F)F,inactive,–
NC(=O)C(F)(F)C(F)(F)C(F)(F)C(F)(F)C(N)=O,inactive,–
OCCCC(F)(F)C(F)(F)C(F)(F)C(F)(F)C(F)(F)C(F)(F)C(F)(F)C(F)(F)F,–,22.9 µM (active) and 21.7 µM (active)

# Reference: PubChem BioAssay (EPA / NIEHS)
